The full list was thinned out, with hits kept by preference.
Ba CapD inh = CapD enzyme inhibition | actives 0.23% (n = 140,000) | purified CapD enzyme, fluorescence intensity read-out; stronger effect = lower value | z-score (concentration not given with the values); in the data active = z-score mostly below about -2.9, no sharp cut-off; inactive = mostly above about -1.9
Active calls of the source: *.

SMILES	Ba CapD inh
Cc1cc(/C=C2\C(=O)NC(=O)N(c3ccccc3F)C2=O)c(C)n1-c1cc(C(=O)O)cc(C(=O)O)c1	-2.53
CC(=O)N(Cc1ccccc1)C1CC(C)(C)n2cccc21 (stereo not drawn)	0.5
CCCCCCCCCCNS(=O)(=O)c1cc2c(c([N+](=O)[O-])c1)-c1c(cc(S(=O)(=O)NCCCCCCCCCC)cc1[N+](=O)[O-])C2=NO	-0.045
CN1/C(=C\C=Nc2ccc(C(=O)O)cc2)C(C)(C)c2ccccc21	-3.21*
Cc1nn(CCCC(=O)N2CCCCC2)c(=O)c2c1sc1ccccc12	8.54
CCC(C)N1Cc2ccccc2N(CC)C1c1ccccc1F (stereo not drawn)	-4.35*
CSc1nnc(C)c(/C=C/Nc2cc(C(F)(F)F)cc(C(F)(F)F)c2)n1	-0.09
CCc1nc(C)ccc1OCC(=O)O	-4.99*
Cc1cc(N2C(=O)NC(=O)/C(=C\C=C\c3ccco3)C2=O)ccc1Br	-0.89
O=[N+]([O-])c1cccc(-c2noc(CCCOc3ccc(Cl)cc3Cl)n2)c1	-0.165
N#Cc1ccc(COC(=O)CNC(=O)c2ccccc2)cc1	-0.765
O=c1nc2c(-c3ccccc3)n[nH]n2c2ccccc12	-0.08
O=C(O)CCN1C(=O)/C(=C/c2ccccc2)SC1=S	-0.575
CC1(C)OC(=O)C(=Cc2ccc(-c3ccccc3)o2)C(=O)O1	0.36

Screening data as filed in PubChem.
